Drawing on PubChem BioAssay (EPA / NIEHS), this text covers outcome and AC50 for seven compounds.

Inconclusive results are not listed. Calls of active or inactive are those of the source. Rule for the calls, unless noted: active = hit-call score of the fitted dose curve at least 0.9, where 1 is the maximum; inactive = score below 0.9.

The nature of assay [1]: BSK_4H_Eotaxin3: BioMAP Diversity Plus: 4H Assay for Eotaxin 3 Biomarker Activity (AID 2283000).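 For outcome: CCL26 protein level quantified by ELISA in parallel with SRB cytotoxicity check.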 The following applies: primary human endothelial cells (HUVEC); actives raise or lower the signal. The method, boiled down:
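HUVEC, 24 h post-dose, ELISA for Eotaxin-3/CCL26. Gain or loss of signal fitted bidirectionally vs DMSO baseline.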

Assay [2] has as its target human Peroxisome Proliferator-activated Receptor alpha (PPARa), PPARA (gene 5465) (UniProt Q07869). Description: ATG_PPARa_TRANS: Attagene TRANS-FACTORIAL HepG2 Assay for human Peroxisome Proliferator-activated Receptor alpha (PPARa) (AID 2283001; active = hit-call score of the fitted dose curve at least 0.9, where 1 is the maximum). The method, boiled down: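 Reporter transcripts from GAL4-UAS units in transfected HepG2 were quantified 24 h after dosing. Detection used reverse transcription, PCR, fluorescent primer extension and capillary electrophoresis, with DMSO as baseline.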

Read-out in assay [3]: Intercellular Adhesion Molecule 1 (ICAM1), ICAM1 (gene 3383)
Description: BSK_3C_ICAM1: BioMAP Diversity Plus: 3C Assay for Intercellular Adhesion Molecule 1 (ICAM1) Biomarker Activity (AID 2283003). The following applies: primary human endothelial cells (HUVEC); actives raise or lower the signal. The method, boiled down:
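Human vascular endothelial primary cells, 3C conditions, 24 h treatment. ICAM-1 by ELISA.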

Assay [4] concerns the target human Retinoic Acid Receptor beta (RARb), RARB (gene 5915) (UniProt P10826). In words: ATG_RARb_TRANS: Attagene TRANS-FACTORIAL HepG2 Assay for human Retinoic Acid Receptor beta (AID 2283004; active = hit-call score of the fitted dose curve at least 0.9, where 1 is the maximum). The method, boiled down: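 HepG2 cells transiently transfected with multiplexed GAL4-UAS reporter units expressing chimeric NR–Gal4 fusions; 24 h compound exposure. Reporter mRNA quantified by RT-PCR, 6-FAM labelling, HpaI digestion and capillary electrophoresis; gain-of-signal fitted against DMSO baseline.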

A short description of assay [5]: BSK_3C_Proliferation: Cell Proliferation Assessment in the BioMAP Diversity Plus: 3C Assay (AID 2283006).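 For AC50: potency may reflect either rise or fall in cell number versus DMSO.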 As to conditions: primary human endothelial cells (HUVEC). The method, boiled down: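 Proliferation of human vascular endothelial primary cells after 48 h dosing, quantified as SRB-stained protein at 560 nm relative to DMSO.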
Assay [6] deals with Peroxisome proliferator-activated receptor gamma (Homo sapiens) (UniProt P37231). Description: ATG_PPARg_TRANS: Attagene TRANS-FACTORIAL HepG2 Assay for human Peroxisome Proliferator-activated Receptor-gamma (PPARg) (AID 2283007; active = hit-call score of the fitted dose curve at least 0.9, where 1 is the maximum). The method, boiled down:
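Twenty-four hours after chemical dosing of transiently transfected HepG2 cells, isolated RNA was converted to cDNA, reporter sequences amplified and 6-FAM-labelled, then HpaI-digested and analysed by capillary electrophoresis. Signal increase against DMSO was fitted.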

Assay [7] addresses Nuclear receptor subfamily 1 group I member 2 (Homo sapiens) (UniProt O75469). In words: ATG_PXR_TRANS: Attagene TRANS-FACTORIAL HepG2 Assay for human Pregnane X Receptor (PXR) (AID 2283008; active = hit-call score of the fitted dose curve at least 0.9, where 1 is the maximum). The method, boiled down:
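HepG2 cells transiently transfected with GAL4-UAS reporter units and PXR-Gal4 chimera, exposed 24 h. Reporter mRNA quantified by RT-PCR, fluorescent labelling, HpaI digestion and capillary electrophoresis; gain of signal vs DMSO.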

Assay [8] addresses human Retinoic Acid Receptor gamma (RARg), RARG (gene 5916) (UniProt P13631). In words: ATG_RARg_TRANS: Attagene TRANS-FACTORIAL HepG2 Assay for human Retinoic Acid Receptor gamma (RARg) (AID 2283009; active = hit-call score of the fitted dose curve at least 0.9, where 1 is the maximum). The method, boiled down:
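HepG2, RARg-GAL4 TRANS system, 24 h exposure; reporter mRNA by RT-PCR + CE fluorescence; increase over DMSO.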

Assay [9] addresses human RAR-related Orphan Receptor beta (RORb), RORB (gene 6096) (UniProt Q92753). Description: ATG_RORb_TRANS: Attagene TRANS-FACTORIAL HepG2 Assay for human RAR-related Orphan Receptor beta (RORb) (AID 2283010; active = hit-call score of the fitted dose curve at least 0.9, where 1 is the maximum). The procedure, abridged:
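In this TRANS-format test, human HepG2 cells express chimeric NR-Gal4 fusion proteins driving GAL4-UAS reporters. After 24 h dosing, reporter transcripts are measured by fluorescent RT-PCR/capillary electrophoresis, with DMSO as negative control.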

For assay [10], the target named is human RAR-related Orphan Receptor gamma (RORg), RORC (gene 6097) (UniProt P51449). Description: ATG_RORg_TRANS: Attagene TRANS-FACTORIAL HepG2 Assay for human RAR-related Orphan Receptor gamma (RORg) (AID 2283011; active = hit-call score of the fitted dose curve at least 0.9, where 1 is the maximum). The method, boiled down: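 Readout: reporter transcript induction (RT-PCR, fluorescent primer extension, capillary electrophoresis) after 24 h compound exposure of transiently transfected HepG2 cells carrying a RORg-Gal4 chimera and GAL4-UAS reporters; DMSO served as baseline, with increasing signal fitted.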
Chain of human RAR-related Orphan Receptor gamma (RORg), RORC (gene 6097) (P51449 whole entry, looked up, the tested form may be a part): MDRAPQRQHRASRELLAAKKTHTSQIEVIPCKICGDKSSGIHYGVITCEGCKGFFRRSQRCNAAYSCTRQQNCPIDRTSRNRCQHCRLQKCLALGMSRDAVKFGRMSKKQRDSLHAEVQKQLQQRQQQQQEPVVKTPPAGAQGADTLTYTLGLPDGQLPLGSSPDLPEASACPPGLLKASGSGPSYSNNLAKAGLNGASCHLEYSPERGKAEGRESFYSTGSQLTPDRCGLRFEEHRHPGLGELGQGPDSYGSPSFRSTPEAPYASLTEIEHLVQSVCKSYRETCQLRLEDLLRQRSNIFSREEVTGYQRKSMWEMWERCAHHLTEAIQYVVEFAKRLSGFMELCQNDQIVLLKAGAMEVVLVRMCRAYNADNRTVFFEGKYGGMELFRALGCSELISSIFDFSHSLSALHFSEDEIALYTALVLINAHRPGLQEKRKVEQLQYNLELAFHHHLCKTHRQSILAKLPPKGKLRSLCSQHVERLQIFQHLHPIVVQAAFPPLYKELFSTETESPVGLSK

Read-out in assay [11]: E-selectin (Homo sapiens) (UniProt P16581)
Description: BSK_3C_Eselectin: BioMAP Diversity Plus: 3C Assay for Eselectin Biomarker Activity (AID 2283015).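 For outcome: cell surface E-selectin protein quantified by ELISA 24 h after dosing.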 As to conditions: primary human endothelial cells (HUVEC); actives raise or lower the signal. The procedure, abridged:
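Primary human umbilical vein endothelial cells (3C system) were dosed with chemical and cell-surface E-selectin measured by ELISA 24 h later. Bidirectional curve fitting used DMSO as negative control and baseline.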

Read-out in assay [12]: Interleukin-1 alpha (IL1a), IL1A (gene 3552)
In words: BSK_BE3C_IL1a: BioMAP Diversity Plus: BE3C Assay for Interleukin-1 alpha (IL1a) Biomarker Activity (AID 2283016). The following applies: primary human bronchial epithelial cells; actives raise or lower the signal. The method, boiled down: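 Cultures of primary human bronchial epithelial cells receive test chemical. After 24 h, IL-1a is quantified by ELISA, while parallel wells are fixed in TCA and SRB-stained for total protein. Changes in either direction are fitted relative to DMSO.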

Read-out in assay [13]: Monocyte Chemoattractant Protein-1 (MCP1), CCL2 (gene 6347)
In words: BSK_3C_MCP1: BioMAP Diversity Plus: 3C Assay for Monocyte Chemoattractant Protein-1 (MCP1) Biomarker Activity (AID 2283017). The following applies: primary human endothelial cells (HUVEC); actives raise or lower the signal. The procedure, abridged: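 Primary human umbilical vein endothelial cells (3C system) were exposed to test chemical for 24 h, after which MCP-1 was quantified by ELISA. Activity was fitted bidirectionally against DMSO as negative control and baseline.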

Read-out in assay [14]: Monocyte Chemoattractant Protein-1 (MCP1), CCL2 (gene 6347)
In words: BSK_4H_MCP1: BioMAP Diversity Plus: 4H Assay for Monocyte Chemoattractant Protein-1 (MCP1) Biomarker Activity (AID 2283018). The following applies: primary human endothelial cells (HUVEC); actives raise or lower the signal. The procedure, abridged:
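Readout: MCP-1 ELISA on compound-treated HUVEC, sampled 24 h post-dosing. Baseline and negative control DMSO; bidirectional fit. Overt toxicity checked alongside by sulforhodamine B protein staining at time of biomarker measurement.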

Read-out in assay [15]: Human Leukocyte Antigen - DR isotype (HLADR), HLA-DRA (gene 3122)
In words: BSK_3C_HLADR: BioMAP Diversity Plus: 3C Assay for Human Leukocyte Antigen - DR isotype (HLADR) Biomarker Activity (AID 2283019). As to conditions: primary human endothelial cells (HUVEC); actives raise or lower the signal. The method, boiled down: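 Primary human umbilical vein endothelial cells (3C system) were dosed with compound and cell-surface HLA-DR was quantified by ELISA at 24 h. Activity was fitted bidirectionally against DMSO as negative control and baseline.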

Read-out in assay [16]: Interleukin-8 (IL8), CXCL8 (gene 3576)
In words: BSK_3C_IL8: BioMAP Diversity Plus: 3C Assay for Interleukin-8 (IL8) Biomarker Activity (AID 2283020). The following applies: primary human endothelial cells (HUVEC); actives raise or lower the signal. The method, boiled down:
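Human vascular endothelial cells (umbilical vein) in the 3C system; IL-8 level detected by ELISA at 24 h post-dose, with DMSO as baseline.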

Assay [17] deals with human Peroxisome Proliferator-activated Receptor delta (PPARd), PPARD (gene 5467) (UniProt Q03181). Description: ATG_PPARd_TRANS: Attagene TRANS-FACTORIAL HepG2 Assay for human Peroxisome Proliferator-activated Receptor delta (PPARd) (AID 2283002; active = hit-call score of the fitted dose curve at least 0.9, where 1 is the maximum). The method, boiled down:
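Transient HepG2 transfection (multiple GAL4-UAS RTUs, chimeric receptor-Gal4); 24 h dosing; total RNA → oligo(dT) RT → PCR → 6-FAM primer extension → HpaI cut → CE. Positive direction vs DMSO.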

The target in assay [18] is human Retinoid X Receptor beta (RXRb), RXRB (gene 6257) (UniProt P28702). Description: ATG_RXRb_TRANS: Attagene TRANS-FACTORIAL HepG2 Assay for human Retinoid X Receptor beta (RXRb) (AID 2283013; active = hit-call score of the fitted dose curve at least 0.9, where 1 is the maximum). The method, boiled down:
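Multiplexed TRANS reporter assay in HepG2; 24 h dosing; reporter mRNA by RT-PCR/CE fluorescence; gain-of-signal relative to DMSO.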

The target of assay [19] is human Thyroid Receptor alpha (THRa1), THRA (gene 7067) (UniProt P10827). Description: ATG_THRa1_TRANS: Attagene TRANS-FACTORIAL HepG2 Assay for human Thyroid Receptor alpha (THRa1) (AID 2283014; active = hit-call score of the fitted dose curve at least 0.9, where 1 is the maximum). The procedure, abridged: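 HepG2 cells transiently transfected with multiplexed GAL4-UAS reporter units for exogenous chimeric THRa1-Gal4; reporter mRNA measured 24 h after dosing by RT-PCR, 6-FAM labelling, HpaI digestion and capillary electrophoresis. Gain-of-signal fitted versus DMSO baseline.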

Assay [20] addresses Retinoic acid receptor RXR-alpha (Homo sapiens) (UniProt P19793). In words: ATG_RXRa_TRANS: Attagene TRANS-FACTORIAL HepG2 Assay for human Retinoid X Receptor alpha (RXRa) (AID 2283012; active = hit-call score of the fitted dose curve at least 0.9, where 1 is the maximum). The procedure, abridged:
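Cells (HepG2) carried transiently transfected GAL4-responsive reporter units. Following a 24 h chemical incubation, reporter mRNA induction was read via RT-PCR fragment analysis; DMSO served as negative control and baseline.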

Chain of E-selectin (Homo sapiens) (P16581 whole entry, looked up): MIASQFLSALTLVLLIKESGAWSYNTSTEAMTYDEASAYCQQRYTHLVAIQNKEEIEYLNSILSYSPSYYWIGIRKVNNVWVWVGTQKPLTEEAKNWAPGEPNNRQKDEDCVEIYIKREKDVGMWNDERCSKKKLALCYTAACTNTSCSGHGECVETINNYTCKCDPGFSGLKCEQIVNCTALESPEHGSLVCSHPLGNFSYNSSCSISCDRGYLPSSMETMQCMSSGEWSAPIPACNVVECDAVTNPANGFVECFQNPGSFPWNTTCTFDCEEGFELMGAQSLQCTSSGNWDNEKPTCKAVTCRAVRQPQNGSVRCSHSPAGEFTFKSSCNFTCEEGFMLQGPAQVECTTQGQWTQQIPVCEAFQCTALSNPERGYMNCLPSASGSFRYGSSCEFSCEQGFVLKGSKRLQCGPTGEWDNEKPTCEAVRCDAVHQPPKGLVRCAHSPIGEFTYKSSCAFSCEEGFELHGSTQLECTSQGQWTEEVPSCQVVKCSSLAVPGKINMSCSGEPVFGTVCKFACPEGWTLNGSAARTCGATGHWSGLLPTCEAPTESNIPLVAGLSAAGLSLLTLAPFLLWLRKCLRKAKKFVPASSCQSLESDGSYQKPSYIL
Chain of human Peroxisome Proliferator-activated Receptor delta (PPARd), PPARD (gene 5467) (Q03181 whole entry, looked up, the tested form may be a part): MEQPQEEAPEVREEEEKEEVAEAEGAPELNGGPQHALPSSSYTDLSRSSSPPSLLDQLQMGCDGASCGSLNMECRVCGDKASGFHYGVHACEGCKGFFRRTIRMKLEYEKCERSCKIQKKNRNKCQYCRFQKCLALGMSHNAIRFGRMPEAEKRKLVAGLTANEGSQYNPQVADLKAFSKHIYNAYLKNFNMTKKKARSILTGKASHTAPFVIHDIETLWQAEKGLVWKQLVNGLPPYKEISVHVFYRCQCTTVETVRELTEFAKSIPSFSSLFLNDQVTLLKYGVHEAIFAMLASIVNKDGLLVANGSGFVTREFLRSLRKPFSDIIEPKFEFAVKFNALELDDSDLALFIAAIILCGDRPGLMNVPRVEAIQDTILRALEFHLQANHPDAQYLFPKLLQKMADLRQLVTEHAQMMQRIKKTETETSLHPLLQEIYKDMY
Chain of human Retinoic Acid Receptor gamma (RARg), RARG (gene 5916) (P13631 whole entry, looked up, the tested form may be a part): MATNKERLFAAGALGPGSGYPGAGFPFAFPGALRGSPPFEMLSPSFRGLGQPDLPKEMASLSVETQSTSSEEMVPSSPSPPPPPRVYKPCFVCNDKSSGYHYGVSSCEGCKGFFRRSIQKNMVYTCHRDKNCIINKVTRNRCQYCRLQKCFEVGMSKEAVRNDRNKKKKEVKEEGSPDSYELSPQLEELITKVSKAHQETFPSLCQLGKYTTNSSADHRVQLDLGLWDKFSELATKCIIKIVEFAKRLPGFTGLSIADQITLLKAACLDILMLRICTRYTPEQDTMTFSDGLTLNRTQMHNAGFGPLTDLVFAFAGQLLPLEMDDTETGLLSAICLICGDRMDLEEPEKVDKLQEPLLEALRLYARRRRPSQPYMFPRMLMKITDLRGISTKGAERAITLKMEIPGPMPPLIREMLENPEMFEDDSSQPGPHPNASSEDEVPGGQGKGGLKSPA
Chain of Nuclear receptor subfamily 1 group I member 2 (Homo sapiens) (O75469 whole entry, looked up, the tested form may be a part): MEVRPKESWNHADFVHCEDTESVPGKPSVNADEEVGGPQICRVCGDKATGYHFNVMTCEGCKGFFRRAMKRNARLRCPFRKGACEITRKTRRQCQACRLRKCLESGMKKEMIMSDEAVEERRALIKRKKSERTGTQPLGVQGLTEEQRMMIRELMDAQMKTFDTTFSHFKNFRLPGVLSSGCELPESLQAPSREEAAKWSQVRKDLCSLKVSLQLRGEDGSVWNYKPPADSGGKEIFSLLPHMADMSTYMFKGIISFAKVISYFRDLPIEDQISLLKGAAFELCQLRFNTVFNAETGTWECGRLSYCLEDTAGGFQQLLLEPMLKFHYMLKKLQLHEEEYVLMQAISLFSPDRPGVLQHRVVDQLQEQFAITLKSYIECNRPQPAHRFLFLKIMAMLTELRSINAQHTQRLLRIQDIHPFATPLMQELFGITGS
Chain of human Retinoic Acid Receptor beta (RARb), RARB (gene 5915) (P10826 whole entry, looked up, the tested form may be a part): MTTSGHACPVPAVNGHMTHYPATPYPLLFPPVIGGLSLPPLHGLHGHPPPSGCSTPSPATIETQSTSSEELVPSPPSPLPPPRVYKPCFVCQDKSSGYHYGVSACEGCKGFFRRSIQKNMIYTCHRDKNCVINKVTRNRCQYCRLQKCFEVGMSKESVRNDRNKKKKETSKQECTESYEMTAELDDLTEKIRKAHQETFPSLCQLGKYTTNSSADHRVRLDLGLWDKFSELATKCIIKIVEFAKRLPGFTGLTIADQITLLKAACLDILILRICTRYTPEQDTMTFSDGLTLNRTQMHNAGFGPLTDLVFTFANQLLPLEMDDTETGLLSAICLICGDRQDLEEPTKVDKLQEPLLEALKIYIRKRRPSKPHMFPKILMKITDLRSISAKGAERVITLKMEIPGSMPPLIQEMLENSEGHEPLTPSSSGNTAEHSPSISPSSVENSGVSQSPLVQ
Chain of human RAR-related Orphan Receptor beta (RORb), RORB (gene 6096) (Q92753 whole entry, looked up, the tested form may be a part): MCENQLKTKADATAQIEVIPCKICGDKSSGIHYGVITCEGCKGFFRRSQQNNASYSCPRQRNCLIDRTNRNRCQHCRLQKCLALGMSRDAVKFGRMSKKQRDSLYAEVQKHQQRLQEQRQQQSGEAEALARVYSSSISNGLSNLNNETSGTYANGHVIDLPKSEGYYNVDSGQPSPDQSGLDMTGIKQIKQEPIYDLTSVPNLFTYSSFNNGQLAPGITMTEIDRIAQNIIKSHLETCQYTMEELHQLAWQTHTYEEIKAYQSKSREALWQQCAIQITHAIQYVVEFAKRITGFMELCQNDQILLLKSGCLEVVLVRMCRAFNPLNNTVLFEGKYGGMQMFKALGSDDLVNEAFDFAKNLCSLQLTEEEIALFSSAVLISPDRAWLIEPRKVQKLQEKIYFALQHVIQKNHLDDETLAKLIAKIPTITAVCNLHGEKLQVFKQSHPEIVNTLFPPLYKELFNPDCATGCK
Chain of Peroxisome proliferator-activated receptor gamma (Homo sapiens) (P37231 whole entry, looked up): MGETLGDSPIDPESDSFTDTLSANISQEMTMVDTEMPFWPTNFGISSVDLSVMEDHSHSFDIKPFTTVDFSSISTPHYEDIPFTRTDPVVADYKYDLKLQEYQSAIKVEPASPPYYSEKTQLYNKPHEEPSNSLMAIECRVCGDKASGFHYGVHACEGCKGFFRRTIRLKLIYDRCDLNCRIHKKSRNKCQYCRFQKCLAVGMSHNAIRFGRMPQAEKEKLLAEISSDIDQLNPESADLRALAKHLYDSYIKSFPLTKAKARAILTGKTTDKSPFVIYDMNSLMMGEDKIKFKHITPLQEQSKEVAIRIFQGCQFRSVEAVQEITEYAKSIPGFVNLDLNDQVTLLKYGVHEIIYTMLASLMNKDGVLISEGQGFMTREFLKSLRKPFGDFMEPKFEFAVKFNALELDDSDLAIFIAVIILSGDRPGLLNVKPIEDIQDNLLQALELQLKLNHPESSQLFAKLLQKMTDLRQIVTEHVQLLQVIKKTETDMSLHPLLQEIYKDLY
Chain of human Retinoid X Receptor beta (RXRb), RXRB (gene 6257) (P28702 whole entry, looked up): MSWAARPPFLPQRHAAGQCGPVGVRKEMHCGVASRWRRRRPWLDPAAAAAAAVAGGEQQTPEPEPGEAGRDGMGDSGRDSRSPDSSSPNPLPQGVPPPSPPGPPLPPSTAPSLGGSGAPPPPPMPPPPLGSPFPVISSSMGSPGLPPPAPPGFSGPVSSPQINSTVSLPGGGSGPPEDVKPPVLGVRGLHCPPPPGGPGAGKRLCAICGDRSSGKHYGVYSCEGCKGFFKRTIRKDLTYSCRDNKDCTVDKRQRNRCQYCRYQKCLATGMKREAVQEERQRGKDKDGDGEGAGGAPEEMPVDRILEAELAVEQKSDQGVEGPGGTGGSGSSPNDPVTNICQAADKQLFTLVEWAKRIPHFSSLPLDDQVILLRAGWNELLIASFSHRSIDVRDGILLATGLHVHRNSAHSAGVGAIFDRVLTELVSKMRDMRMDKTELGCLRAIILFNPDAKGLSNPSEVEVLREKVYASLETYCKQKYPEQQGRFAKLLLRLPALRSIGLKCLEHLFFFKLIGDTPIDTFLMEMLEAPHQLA
Chain of Retinoic acid receptor RXR-alpha (Homo sapiens) (P19793 whole entry, looked up, the tested form may be a part): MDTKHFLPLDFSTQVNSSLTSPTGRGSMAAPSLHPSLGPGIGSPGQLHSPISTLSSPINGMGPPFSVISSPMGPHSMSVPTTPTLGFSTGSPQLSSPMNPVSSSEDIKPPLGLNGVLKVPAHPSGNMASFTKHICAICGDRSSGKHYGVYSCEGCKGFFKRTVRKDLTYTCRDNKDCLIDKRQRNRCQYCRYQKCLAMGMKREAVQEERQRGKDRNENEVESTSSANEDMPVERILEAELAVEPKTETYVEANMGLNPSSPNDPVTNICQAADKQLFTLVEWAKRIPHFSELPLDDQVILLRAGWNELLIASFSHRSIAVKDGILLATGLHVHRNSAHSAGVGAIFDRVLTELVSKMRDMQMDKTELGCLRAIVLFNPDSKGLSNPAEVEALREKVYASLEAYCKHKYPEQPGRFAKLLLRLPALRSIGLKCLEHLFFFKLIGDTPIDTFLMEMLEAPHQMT

As for `CCCSP(=O)(OCC)Oc1ccc(Br)cc1Cl` (centres undefined), the result in assay [1], in assay [2], in assay [3], in assay [4], in assay [6] and in assay [7] was inactive. For the same compound, the compound was called inactive in assay [8], in assay [9], in assay [10], in [11], in [12] and in assay [13]. In addition, the outcome in [15] and in assay [16] was inactive. In addition, the results for the AC50 in assay [5] and in assay [14] were 27.4 µM (active) and 28.9 µM (active), respectively.

With `C=C(C)[C@H]1Cc2c(ccc3c2O[C@@H]2COc4cc(OC)c(OC)cc4[C@@H]2C3=O)O1`, the AC50 (commonly the midpoint of the concentration-response curve, whichever way the signal moves) in [1] is 20 µM (active); in [5], 1.36 µM (active); in assay [19], 0.24 µM (active); in assay [11] it was 20 µM (active); in [13], 34.8 µM (active); in assay [14] it was 29.3 µM (active). In addition, the AC50 was 3.82 µM (active) in assay [15] and 20 µM (active) in assay [16]. For the same compound, the call in assay [2], in assay [17], in [3], in assay [4], in assay [6] and in assay [7] was inactive. The result in assay [8], in [10], in [18] and in [12] was inactive.

For the compound `CCCOCC(=Nc1ccc(Cl)cc1C(F)(F)F)n1ccnc1`, the AC50 in [1] is 34.4 µM (active); in assay [3] it was 29.7 µM (active); in assay [5], 33.4 µM (active); in assay [6], 1.36 µM (active); in assay [11] it was 30.2 µM (active); in [12], 33.5 µM (active). Besides, the AC50 was 30.2 µM (active) in [13], 24.9 µM (active) in assay [14], 26.8 µM (active) in [15] and 33.7 µM (active) in assay [16]. Also, the compound was called inactive in assay [2], in assay [4], in assay [7], in assay [8], in assay [20] and in assay [18].

Turning to `Cc1nn(-c2cc(NS(C)(=O)=O)c(Cl)cc2Cl)c(=O)n1C(F)F`, the outcome in assay [1], in assay [2], in [17], in [3], in assay [5] and in assay [9] was inactive. Further, the outcome in assay [10], in [20], in [19], in [11], in [12] and in assay [13] was inactive. For the same compound, the outcome in assay [14], in assay [15] and in [16] was inactive. The AC50 in [6] is 28 µM (active); in [7], 28.9 µM (active).

`COP(=O)(OC)C(O)C(Cl)(Cl)Cl` (centres undefined): the outcome in assay [1], in [2], in assay [17], in [3], in assay [4] and in assay [5] was inactive. In addition, the result in [7], in assay [8], in [9], in assay [10], in [20] and in assay [18] was inactive. Moreover, the call in assay [19], in assay [11], in assay [12], in [13], in [14] and in assay [15] was inactive. The result in assay [16] was inactive. Moreover, the AC50 in [6] is 72.2 µM (active).

On to `CCCCN(CC)c1c([N+](=O)[O-])cc(C(F)(F)F)cc1[N+](=O)[O-]`, for which the result in assay [1], in assay [2], in assay [3], in assay [4], in assay [6] and in assay [8] was inactive. The result in [20], in assay [11], in assay [12], in assay [13], in assay [14] and in assay [16] was inactive. Besides, the AC50 in assay [5] was 31.6 µM (active); in assay [7], 14.4 µM (active); in [15], 20 µM (active).

Turning to `CCOC(=O)CC(SP(=O)(OC)OC)C(=O)OCC` (centres undefined), the outcome in assay [1], in [2], in assay [17], in [3], in assay [4] and in [5] was inactive. Moreover, the outcome in [8], in [20], in assay [18], in assay [19], in assay [11] and in [12] was inactive. Moreover, the result in assay [13], in [14], in assay [15] and in [16] was inactive. The AC50 in assay [6] was 28.7 µM (active).
